Compound activity deposited in PubChem BioAssay by National Center for Advancing Translational Sciences (NCATS).
Sampled rows, rich in hits. Any-hit rate of the full collection: about 0.43%.
EPAC2 agonist: qHTS for Agonist of cAMP-regulated guanine nucleotide exchange factor 4 (EPAC2): primary screen; hit rate 0.079% among 360,000; EPAC2 activation, biochemical qHTS; response scale: 100% = 6.5 mM cAMP response; AID 720711, 2013; Potency, µM (titrated, usually from 154 µM), without a hit: at the highest dose activation, usual class: activators; Rap guanine nucleotide exchange factor 4 (Homo sapiens), Q8WZA2; also: nearly all actives have a fitted effect of over 50% in size
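Each well held 100 nM EPAC2, 250 nM RAP1B-BODIPY-GDP and 50 uM GDP. Fluorescence, read at 5-min intervals to 30 min, was referenced to a 6.5 mM cAMP positive control.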
Rango dissoc inh: qHTS Assay for Inhibitors of RanGTP induced Rango (Ran-regulated importin-beta cargo) - Importin beta complex dissociation; Potency, µM (titrated, usually from 46.1 µM), inactives show at the top dose activity change, negative = inhibition; Biochemical FRET Rango-importin beta, RanGTP-induced dissociation; Snurportin-1 (Homo sapiens) + GTP-binding nuclear protein Ran (Homo sapiens) + Importin …; AID 540253, 2011; hit rate 0.071% among 340,000; calls by dose curve; also: % of control where 0% means no effect; nearly all actives have a fitted effect of over 45% in size
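Recombinant Rango FRET biosensor (EYFP–snurportin 1 IBB–cerulean CFP10) at 0.1 uM premixed with 0.25 uM importin beta in PBS, 1 mM DTT, 0.02% Tween-20, 0.1% BSA. Compound added 5 min; RanGTP-RCC1 (0.6 uM Ran, 2 mM GTP, 0.2 uM RCC1) then triggers release, read at 45 min.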
EPAC2 antagonist: qHTS for Antagonist of cAMP-regulated guanine nucleotide exchange factor 2 (EPAC2): primary screen | EPAC2 GEF exchange of Rap1B-BODIPY-GDP, fluorescence | AID 720708, 2013 | Rap guanine nucleotide exchange factor 4 (Homo sapiens), Q8WZA2 | hit rate 0.18% among 360,000 | Potency, µM (highest dose often 114 µM), inactives show at the highest dose activity, negative = inhibition, most hits filed as inhibitors; also: % is scaled to controls: 0 for no effect and ±100 for the full control effect; nearly all actives have a fitted effect of over 45% in size
Rango-impB inh: qHTS Assay for Inhibitors of Rango (Ran-regulated importin-beta cargo) - Importin beta complex formation; Rango CFP/YFP FRET sensor + importin beta, 45 min; Potency, µM (highest dose often 92.2 µM), inactives show at the top dose inhibition of complex formation; hit rate 0.031% among 340,000; AID 540263, 2011; calls by dose curve;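 also: 0% = DMSO wells and 100% = buffer wells lacking importin beta; nearly all actives have a fitted effect of over 15% in size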
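FRET biosensor Rango (snurportin 1 IBB between N-terminal EYFP and C-terminal Cerulean), 50 nM in PBS/1 mM DTT/0.02% Tween-20/0.1% BSA, preincubated 5 min RT with compound; 0.125 microM importin beta added, 45 min RT, CFP/YFP FRET ratio read.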
EPAC1 ag: qHTS for Agonist of cAMP-regulated guanine nucleotide exchange factor 3 (EPAC1): primary screen; Rap guanine nucleotide exchange factor 3 (Homo sapiens), O95398; EPAC1 agonist qHTS, biochemical assay; response scale: 100% = response to 6.5 mM cAMP; Potency, µM (titrated, usually from 154 µM), inactives show at the highest dose activation, actives largely listed as activators; hit rate 0.073% among 360,000; AID 720707, 2013; also: nearly all actives have a fitted effect of over 60% in size
Target sequence (O95398 whole entry, looked up): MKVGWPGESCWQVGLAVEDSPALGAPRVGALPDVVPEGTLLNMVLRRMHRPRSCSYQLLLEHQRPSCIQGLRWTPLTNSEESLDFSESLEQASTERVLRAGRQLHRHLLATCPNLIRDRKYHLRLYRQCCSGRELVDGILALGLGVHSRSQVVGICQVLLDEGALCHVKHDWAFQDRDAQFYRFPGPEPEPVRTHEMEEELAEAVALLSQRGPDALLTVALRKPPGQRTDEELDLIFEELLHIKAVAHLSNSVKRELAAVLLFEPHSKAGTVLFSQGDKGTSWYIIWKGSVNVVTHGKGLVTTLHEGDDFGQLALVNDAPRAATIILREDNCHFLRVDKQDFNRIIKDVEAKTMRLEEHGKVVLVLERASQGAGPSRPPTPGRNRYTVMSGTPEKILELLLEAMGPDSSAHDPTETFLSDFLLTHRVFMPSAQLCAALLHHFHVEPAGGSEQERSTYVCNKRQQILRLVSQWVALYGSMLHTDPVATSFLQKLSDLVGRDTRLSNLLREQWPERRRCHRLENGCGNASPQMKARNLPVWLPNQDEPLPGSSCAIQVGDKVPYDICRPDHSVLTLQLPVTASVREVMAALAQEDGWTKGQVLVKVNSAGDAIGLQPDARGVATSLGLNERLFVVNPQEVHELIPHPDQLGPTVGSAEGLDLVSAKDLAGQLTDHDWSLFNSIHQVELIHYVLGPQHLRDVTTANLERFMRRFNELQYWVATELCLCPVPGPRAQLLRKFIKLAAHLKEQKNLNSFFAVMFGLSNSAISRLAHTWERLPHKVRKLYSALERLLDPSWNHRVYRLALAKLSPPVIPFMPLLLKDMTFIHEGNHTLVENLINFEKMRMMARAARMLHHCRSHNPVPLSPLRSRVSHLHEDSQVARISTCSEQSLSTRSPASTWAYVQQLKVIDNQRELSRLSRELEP
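Compounds were pinned as a concentration titration into mixtures of EPAC1 (100 nM), BODIPY-GDP-loaded Rap1B (250 nM) and GDP (50 uM). After 5 min at room temperature, fluorescence was followed for 30 min; activity was scaled to 6.5 mM cAMP.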
EPAC1 antagonist: qHTS for Antagonist of cAMP-regulated guanine nucleotide exchange factor 3 (EPAC1): primary screen; Rap guanine nucleotide exchange factor 3 (Homo sapiens), O95398; EPAC1 GEF assay, Rap1b-BODIPY-GDP exchange fluorescence; Potency, µM (doses to about 115 µM), for inactives: top-dose activity change, negative = inhibition, most hits filed as inhibitors; hit rate 0.14% among 360,000;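 also: plate controls were vehicle for no effect and positive control for full effect; nearly all actives have a fitted effect of over 50% in size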
* = called active by the depositor; [ ] = remark or other dose. Unless noted, calls follow the shape of the dose curve; as a rule, active = well fitted curve in the direction sought with a large enough effect; inconclusive = small, poorly fitted or top-dose-only effect, or another doubt; inactive = no such curve, though single readings can be large; an effect the other way counts as inactive or inconclusive. Potency is read from the fitted curve at half-maximal effect.

Screening Cc1ccc(NS(=O)(=O)c2ccc(C(=O)N3CC(C)CC(C)C3)cc2)cc1 (stereo not given) returned EPAC2 agonist 3.7%, Rango dissoc inh 1.6%, EPAC2 antagonist -18.1%, Rango-impB inh -1.1%, EPAC1 ag 100µM* and EPAC1 antagonist -11.7%.
O=C(NCc1ccc(OC(F)(F)F)cc1)c1cccc2c1C(=O)c1ccc(N3CCCC3)cc1S2(=O)=O was read as EPAC2 agonist 100µM*, Rango dissoc inh -15.9%, EPAC2 antagonist 79.4µM*, Rango-impB inh inconclusive, EPAC1 ag 7.8% and EPAC1 antagonist -8.8%.
For Cc1cccc(C(C(=O)NC2CCCCC2)N(Cc2cccnc2)C(=O)c2csnn2)c1 (stereo not given) the results were EPAC2 agonist 5.9%, Rango dissoc inh -13.9%, EPAC2 antagonist -2.9%, Rango-impB inh -1.0%, EPAC1 ag -0.6% and EPAC1 antagonist -17.4%.
For COc1ccc(C(=O)N/N=C(\C)c2ccc(NC(=O)Cc3ccccc3)cc2)c(OC)c1 the results were EPAC2 agonist 1.6%, Rango dissoc inh -0.2%, EPAC2 antagonist 16.3%, Rango-impB inh -4.3%, EPAC1 ag -3.9% and EPAC1 antagonist 15.7%.
CSc1c(C#N)c(N)nc2sc(C(=O)c3ccc(Cl)c(Cl)c3)c(N)c12 was read as EPAC2 agonist 12.4%, Rango dissoc inh -8.0%, EPAC2 antagonist 11.0%, Rango-impB inh 5.5%, EPAC1 ag 100µM* and EPAC1 antagonist -1.3%.
For Cc1ccc(S(=O)(=O)Nc2ccc(C(=O)N3CCCC3)cc2)cc1 the results were EPAC2 agonist 0.4%, Rango dissoc inh 7.2%, EPAC2 antagonist 9.0%, Rango-impB inh -0.4%, EPAC1 ag -0.2% and EPAC1 antagonist -10.9%.
`O=C(Cn1sc2ccccc2c1=O)Nc1ccc(Br)cc1` gave EPAC2 agonist 10.1%, EPAC2 antagonist -10.9%, EPAC1 ag -9.6% and EPAC1 antagonist -18.4%.
`O=C(NCc1cc(C(F)(F)F)ccc1Cl)c1cccc2c1C(=O)c1ccc(N3CCCCC3)cc1S2(=O)=O` gave EPAC2 agonist 28.7%, Rango dissoc inh inconclusive, EPAC2 antagonist 371.5%, Rango-impB inh inconclusive, EPAC1 ag 10.8% and EPAC1 antagonist -3.4%.
Screening CCCCn1c(=O)[nH]c(=O)c2c1nc(-c1ccc(-c3ccccc3Br)o1)n2CCOC returned EPAC2 agonist 0.0%[15.6 µM], Rango dissoc inh 0.7%, EPAC2 antagonist 9.7%, Rango-impB inh -4.9%, EPAC1 ag 6.7% and EPAC1 antagonist -1.4%.
For Cn1cc(C(=O)C(=O)N2CCCCC2)c2ccccc21 the results were EPAC2 agonist inconclusive, Rango dissoc inh 0.1%, EPAC2 antagonist inactive, Rango-impB inh 0.3%, EPAC1 ag 39.8µM* and EPAC1 antagonist 30.8%.
`O=C(NCc1cc(C(F)(F)F)ccc1Cl)c1cccc2c1C(=O)c1ccc(N3CCC(N4CCCCC4)CC3)cc1S2(=O)=O` gave EPAC2 agonist 89.1µM*, EPAC2 antagonist inconclusive, EPAC1 ag -11.6% and EPAC1 antagonist inconclusive.
O=C(NCc1ccc(OC(F)(F)F)cc1)c1cccc2c1C(=O)c1ccc(N3CCCCC3)cc1S2(=O)=O was read as EPAC2 agonist 100µM*, Rango dissoc inh inconclusive, EPAC2 antagonist 201.7%, Rango-impB inh inconclusive, EPAC1 ag -10.7% and EPAC1 antagonist 21.6%.
O=C(CN1C(=O)NC2(CCCC2)C1=O)Nc1nc2ccccc2[nH]1 was read as EPAC2 agonist 9.6%, Rango dissoc inh 6.8%, EPAC2 antagonist 2.0%, Rango-impB inh 3.2%, EPAC1 ag -14.9% and EPAC1 antagonist -12.8%.
COc1ccccc1C(=O)Oc1ccc2ccc(=O)oc2c1 was read as EPAC2 agonist 14.2%, Rango dissoc inh inconclusive, EPAC2 antagonist 1.8%, Rango-impB inh inconclusive, EPAC1 ag 4.7% and EPAC1 antagonist -0.5%.
For COc1ccc(-c2c(C#N)c(N)nc3sc(C(=O)c4ccccc4)c(N)c23)cc1 the results were EPAC2 agonist 8.3%, Rango dissoc inh inconclusive, EPAC2 antagonist 8.1%, Rango-impB inh inconclusive, EPAC1 ag -0.4% and EPAC1 antagonist -14.4%.
`O=C(Oc1ccc2ccc(=O)oc2c1)c1ccco1` gave EPAC2 agonist 5.3%, Rango dissoc inh 16.4µM*, EPAC2 antagonist 3.1%, Rango-impB inh inconclusive, EPAC1 ag -0.7% and EPAC1 antagonist -5.4%.
Screening O=C(NCc1ccc(OC(F)(F)F)cc1)c1cccc2c1C(=O)c1ccc(N3CCC(Cc4ccccc4)CC3)cc1S2(=O)=O returned EPAC2 agonist -12.4%, Rango dissoc inh inconclusive, EPAC2 antagonist 32.1%, Rango-impB inh inconclusive, EPAC1 ag 17.0% and EPAC1 antagonist -2.9%.
For COc1ccc(S(=O)(=O)N2CCN(Cc3cc4c(cc3Br)OCCO4)CC2)cc1 the results were EPAC2 agonist 9.7%, Rango dissoc inh 11.9%, EPAC2 antagonist -2.9%, Rango-impB inh 2.2%, EPAC1 ag 18.0% and EPAC1 antagonist -3.6%.
CC(=O)N1CN(C2CC(C)(C)NC(C)(C)C2)Cc2c1sc1c2CCCC1 was read as EPAC2 agonist 7.5%, Rango dissoc inh -0.3%, EPAC2 antagonist 15.6%, Rango-impB inh 1.6%, EPAC1 ag 0.9% and EPAC1 antagonist 10.8%.
Screening CCn1cc(C(=O)OCC(=O)N2C(C)CCCC2C)c(=O)c2ccc(C)nc21 (stereo not given) returned EPAC2 agonist 13.8%, Rango dissoc inh -0.6%, EPAC2 antagonist -1.0%, Rango-impB inh -2.5%, EPAC1 ag 4.8% and EPAC1 antagonist 7.0%.
For CN1/C(=C\C=C(/C#N)C(=O)Nc2ccccc2F)C(C)(C)c2ccccc21 the results were EPAC2 agonist 100µM*, Rango dissoc inh inconclusive, EPAC2 antagonist 49.7%, Rango-impB inh inconclusive, EPAC1 ag inconclusive and EPAC1 antagonist 16.0%.
COCCn1c(-c2ccc(-c3ccccc3Cl)o2)nc2c1c(=O)[nH]c(=O)n2CC(C)C was read as EPAC2 agonist -2.7%, Rango dissoc inh 6.51µM*, EPAC2 antagonist 1.2%, Rango-impB inh inconclusive, EPAC1 ag 0.0% and EPAC1 antagonist -10.1%.
